Records with an inconclusive call do not appear. Calls of active or inactive are those of the source. The call rests on the fitted dose curve; in most records, active means well fitted cell-killing curve with a large enough effect; inconclusive means small, poorly fitted or top-dose-only effect, or effect the other way; inactive means flat fitted curve, though single readings scatter.
Legend:
Test in all cases: Primary qHTS to identify gynecologic anti-cancer compounds using libraries of approved drugs and bioactive compounds (AID 1345084); further: nearly all actives have a fitted effect of over 55% in size
Settings in all cases: Gynecologic cancer cell panel viability, ATPlite luminescence, 48 h; series mostly up to 57.5 µM
OV90 = test system: OV90
In short: (§1)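 Measured: luminescence after ATPlite addition (15 min, RT). Exposure: 48 h, 37 C, 5% CO2.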

PA-1 = test system: PA-1
In short: as §1

SKOV3 = test system: SKOV3
In short: as §1

Tov-21-G = test system: Tov-21-G
In short: as §1

Tov112D = test system: Tov112D
In short: as §1

Measured: Potency

O=C(NC1CCN(CC(F)(F)F)CC1)c1ccc(-c2cccc(F)c2)nc1
inactive: OV90 | PA-1 | SKOV3 | Tov-21-G | Tov112D

O=C(C[C@@H]1C(C(=O)O)=CO[C@@H](O[C@@H]2O[C@H](CO)[C@@H](O)[C@H](O)[C@H]2O)/C1=C\CO)OCCc1ccc(O)cc1
inactive: OV90 | PA-1 | SKOV3 | Tov-21-G | Tov112D

CC1(C)OC(=O)CC(O)C2(C)C1CC(=O)C1(C)C2C(O)CC2(C)C(c3ccoc3)OC(=O)C3OC321 (stereo not given)
inactive: OV90 | PA-1 | SKOV3 | Tov-21-G | Tov112D

C=C1[C@H]2CCC3[C@]4(C)CCC[C@@](C)(C(=O)O)C4CC[C@]3(C2)[C@H]1OC(C)=O (stereo not given in full)
inactive: OV90 | PA-1 | SKOV3 | Tov-21-G | Tov112D

CC1C(=O)OCC2=CC[N+]3([O-])CCC(OC(=O)C(C)(O)C1(C)O)C23 (stereo not given)
inactive: OV90 | PA-1 | SKOV3 | Tov-21-G | Tov112D

CC1C2=CC(=O)OC2(O)CC2C1CCC1C(C)(C)CCC(O)C21C (stereo not given)
inactive: OV90 | PA-1 | SKOV3 | Tov-21-G | Tov112D

COc1ccc(-n2c(SCC#N)nc3sc4c(c3c2=O)CCCC4)cc1
inactive: OV90 | PA-1 | SKOV3 | Tov-21-G | Tov112D

O=C(/C=C/c1ccc(O)cc1)OC[C@@]1(O)C=C[C@@H]2C(C(=O)O)=CO[C@@H](O[C@@H]3O[C@H](CO)[C@@H](O)[C@H](O)[C@H]3O)[C@@H]21
inactive: OV90 | PA-1 | SKOV3 | Tov-21-G | Tov112D

C/C=C(\C)C(=O)OCC1OC(OC2OC(CO)C(O)C(O)C2O)C(O)C(O)C1O (stereo not given)
inactive: OV90 | PA-1 | SKOV3 | Tov-21-G | Tov112D

COc1cc2c(cc1O)C(c1ccc(O)cc1)C(C)C(C)C2 (stereo not given)
inactive: OV90 | PA-1 | SKOV3 | Tov-21-G | Tov112D

COC(=O)C1=CO[C@@H](O[C@@H]2O[C@H](CO)[C@@H](O)[C@H](O)[C@H]2O)/C(=C\CO)[C@@H]1CC(=O)OCCc1ccc(O)cc1
inactive: OV90 | PA-1 | SKOV3 | Tov-21-G | Tov112D

C=C(CCO[C@@H]1O[C@H](CO)[C@@H](O)[C@H](O)[C@H]1O)C(=O)O
inactive: OV90 | PA-1 | SKOV3 | Tov-21-G | Tov112D

O=C(O)CC(CCc1ccccc1)OC1OC(CO)C(O)C(O)C1O (stereo not given)
inactive: OV90 | PA-1 | SKOV3 | Tov-21-G | Tov112D

CC(=O)NC(C(=O)OC1CCC(C)(C)C2CC=C3C(=O)OCC3C12C)C(C)C (stereo not given)
inactive: OV90 | PA-1 | SKOV3 | Tov-21-G | Tov112D

C[C@@H](NC(=O)c1cc(C(=O)N[C@@H](Cc2ccccc2)[C@H](O)CNC2CC2)cc(N(C)S(C)(=O)=O)c1)c1ccccc1
inactive: OV90 | PA-1 | SKOV3 | Tov-21-G | Tov112D

C=C1C(O)CC2C(C(=O)O)=COC(O[C@@H]3O[C@H](COC(=O)c4ccc(O)cc4)[C@@H](O)[C@H](O)[C@H]3O)C12 (stereo not given in full)
inactive: OV90 | PA-1 | SKOV3 | Tov-21-G | Tov112D

CC(=O)c1ccc(O[C@@H]2O[C@H](CO[C@@H]3OC[C@@H](O)[C@H](O)[C@H]3O)[C@@H](O)[C@H](O)[C@H]2O)cc1
inactive: OV90 | PA-1 | SKOV3 | Tov-21-G | Tov112D

CC(=O)c1ccc(O[C@@H]2OC[C@@H](O)[C@H](O)[C@H]2O[C@]2(CO)O[C@H](CO)[C@@H](O)[C@@H]2O)c(O)c1
inactive: OV90 | PA-1 | SKOV3 | Tov-21-G | Tov112D

Cc1cc(CO)c(O)c(C(=O)CC2CC(=O)NC(=O)C2)c1
inactive: OV90 | PA-1 | SKOV3 | Tov-21-G | Tov112D

O=C(OCC(O)CO[C@@H]1O[C@H](C(=O)O)[C@@H](O)[C@H](O)[C@H]1O)c1ccccc1 (stereo not given in full)
inactive: OV90 | PA-1 | SKOV3 | Tov-21-G | Tov112D

Cc1ccc(Cl)cc1N(CC(=O)Nc1c(F)cccc1F)S(C)(=O)=O
inactive: OV90 | PA-1 | SKOV3 | Tov-21-G | Tov112D

CC12CC(O)C(O)C=C1c1cc(O)cc(O)c1C(=O)O2 (stereo not given)
inactive: OV90 | PA-1 | SKOV3 | Tov-21-G | Tov112D
